The panel holds about 83,000 compounds, 20% with a hit somewhere; the sample as a whole holds those more often.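 Plates (96-well) were seeded with cells, treated with compound at one concentration, and incubated for 48 hours before percent growth was determined.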 A number with no mark means an inactive call. Calls of active or inactive are those of the source. How the source made its calls: active means growth percent below 10; inactive means the rest.
What was measured:
Experiment in all cases: NCI-60 one-dose screen, 48 h (100 = growth as untreated, 0 = no growth, -100 = all killed)
Details in all cases: 10 µM unless noted
[1] = test system: MOLT-4 leukemia
[2] = test system: SR leukemia
[3] = test system: RPMI-8226 leukemia
[4] = test system: OVCAR-8 ovarian
[5] = test system: OVCAR-5 ovarian
[6] = test system: OVCAR-4 ovarian
[7] = test system: SK-OV-3 ovarian
[8] = test system: IGROV1 ovarian
[9] = test system: OVCAR-3 ovarian
[10] = test system: HS 578T breast
[11] = test system: NCI/ADR-RES ovarian
[12] = test system: T-47D breast
[13] = test system: BT-549 breast
[14] = test system: MDA-MB-435 melanoma
[15] = test system: SW-620 colon
[16] = test system: MCF7 breast
[17] = test system: HCT-116 colon
[18] = test system: HCC-2998 colon
[19] = test system: KM12 colon

Work on `C/C(=C\c1cc(C(F)(F)F)nn1CCNC(=O)OC(C)(C)C)[C@@H]1C[C@@H]2O[C@]2(C)CCC[C@H](C)[C@H](O)[C@@H](C)C(=O)C(C)(C)[C@@H](O)CC(=O)O1` yielded a growth [1] of 25.1%, a growth [2] of 28.1% and a growth [3] of 22.9%. The growth [4] was 61.8%, the growth [5] was 68.7% and the growth [6] was 71.4%. It also gave a growth [7] of 86.3%, a growth [8] of 49.2% and a growth [9] of 30.8%. For the same compound, the growth [10] was 61.3%, the growth [11] was 28% and the growth [12] was 57.8%. For the same compound, the growth [13] was 73.2%, the growth [14] was -27.6% (active) and the growth [15] was 34.7%. It also gave a growth [16] of 31.2%, a growth [17] of 23.3% and a growth [18] of 57.3%. The growth [19] was 20.3%.
With `Cc1cc(N(CCCl)CCCl)ccc1C=Nc1ccccc1-c1ccccc1` the growth [1] was 41.9%, the growth [2] was 30.6% and the growth [3] was 86.7%. For the same compound, the growth [4] was 74%, the growth [5] was 43.1% and the growth [6] was 99.5%. For the same compound, the growth [7] was 98.6%, the growth [8] was 47.8% and the growth [9] was 88.3%. For the same compound, the growth [10] was 104%, the growth [11] was 59.8% and the growth [12] was 27.5%. For the same compound, the growth [13] was 83.7%, the growth [14] was 93.5% and the growth [15] was 67%. For the same compound, the growth [16] was 39.1%, the growth [17] was 75.8% and the growth [18] was 96.9%. It also gave a growth [19] of 97.3%.
In the case of `O=C(CCCC1CCCCC1)OCC(Cl)(Cl)Cl`, the growth [1] is reported as 107%, the growth [2] is reported as 103% and the growth [3] is reported as 95.7%. For the same compound, the growth [4] was 110%, the growth [5] was 120% and the growth [6] was 105%. For the same compound, the growth [7] was 101%, the growth [8] was 106% and the growth [9] was 104%. For the same compound, the growth [10] was 103%, the growth [11] was 102% and the growth [12] was 101%. The growth [13] was 117%, the growth [14] was 111% and the growth [15] was 107%. The growth [16] was 95.5%, the growth [17] was 103% and the growth [18] was 88.4%. It also gave a growth [19] of 105%.
With `O=C(Nc1ccc(Cl)cc1)Nc1nccs1` the growth [1] was 20.6%, the growth [2] was 27.3% and the growth [3] was 5.61% (active). For the same compound, the growth [4] was 24.9%, the growth [5] was 67.4% and the growth [6] was 81.1%. For the same compound, the growth [7] was 33.1%, the growth [8] was 33.6% and the growth [9] was -26.6% (active). The growth [10] was 49.9%, the growth [11] was 8.57% (active) and the growth [12] was 40.1%. For the same compound, the growth [13] was 44.1%, the growth [14] was -49.4% (active) and the growth [15] was 26.4%. For the same compound, the growth [16] was 15.2%, the growth [17] was 41.2% and the growth [18] was 69.5%. For the same compound, the growth [19] was 34.3%.
`O=C1N[C@@H]2[C@@H](O)[C@@H](O)[C@H](O)C[C@H]2c2cc3c(c(O)c21)OCO3` was tested, and the growth [1] was -6.14% (active), the growth [2] was 6.14% (active) and the growth [3] was -24.2% (active). For the same compound, the growth [4] was -7.71% (active), the growth [5] was -13.4% (active) and the growth [6] was -23.7% (active). The growth [7] was -11.2% (active), the growth [8] was -7.85% (active) and the growth [9] was -10.8% (active). The growth [10] was -14.2% (active), the growth [11] was 1.95% (active) and the growth [12] was -8.46% (active). For the same compound, the growth [13] was -12.5% (active), the growth [14] was -42.2% (active) and the growth [15] was -0.0451% (active). For the same compound, the growth [16] was 1.73% (active), the growth [17] was -1.49% (active) and the growth [18] was -22.8% (active). For the same compound, the growth [19] was -11.5% (active).
In the case of `Cc1ccc(S(=O)(=O)F)cc1C(=O)O`, the growth [1] is reported as 99.6%, the growth [2] is reported as 103% and the growth [3] is reported as 100%. The growth [4] was 116%, the growth [5] was 102% and the growth [6] was 110%. The growth [7] was 88.3%, the growth [8] was 102% and the growth [9] was 109%. The growth [10] was 112%, the growth [11] was 105% and the growth [12] was 91.6%. For the same compound, the growth [13] was 111%, the growth [14] was 86.9% and the growth [15] was 109%. The growth [16] was 111%, the growth [17] was 111% and the growth [18] was 108%. For the same compound, the growth [19] was 109%.
With `COC(=O)C12CC(NC(=O)c3csc([C@@H](C[C@H](C(C)C)N(C)C(=O)[C@@H](NC(=O)[C@H]4CCCCN4C)C4CC4)OC(C)=O)n3)(C1)C2` the growth [1] was 15.9%, the growth [2] was 17.5% and the growth [3] was 22.9%. It also gave a growth [4] of 19.3%, a growth [5] of 35.7% and a growth [6] of 43.5%. For the same compound, the growth [7] was 3% (active), the growth [8] was 29.5% and the growth [9] was -25.2% (active). The growth [10] was 33.1%, the growth [11] was 43.7% and the growth [12] was 43.4%. The growth [13] was -10.9% (active), the growth [14] was -40.9% (active) and the growth [15] was 25.4%. For the same compound, the growth [16] was 19.2%, the growth [17] was 1.78% (active) and the growth [18] was 21.8%. For the same compound, the growth [19] was 1.43% (active).
`C[C@]12CCc3sc(-c4ccccc4O)nc3C1=CC[C@@H]1[C@@H]2CC[C@]2(C)C(=O)CC[C@@H]12` was tested, and the growth [1] was 94.7%, the growth [2] was 109% and the growth [3] was 107%. The growth [4] was 105%, the growth [5] was 104% and the growth [6] was 108%. For the same compound, the growth [7] was 102%, the growth [8] was 103% and the growth [9] was 104%. It also gave a growth [10] of 105%, a growth [11] of 106% and a growth [12] of 90.1%. For the same compound, the growth [13] was 110%, the growth [14] was 102% and the growth [15] was 103%. The growth [16] was 93.3%, the growth [17] was 104% and the growth [18] was 111%. It also gave a growth [19] of 107%.

Source: PubChem BioAssay (NCI)
